The list is not random: actives were taken first. Their share in the collection is about 11%.
G9a inh: qHTS Assay for Inhibitors of Histone Lysine Methyltransferase G9a; Histone-lysine N-methyltransferase EHMT2 (Homo sapiens), Q96KQ7; G9a H3K9 monomethylation, AlphaScreen, 2 h; Potency, µM (titrated, usually from 102 µM), without a hit: at the highest dose activity, negative = inhibition, usual class: inhibitors; 350,000 tested, 8.8% active; note: potency is the fitted concentration of half-maximal effect; % is set by controls: 0 for no effect and ±100 for the full control effect; nearly all actives have a fitted effect of over 75% in size
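Enzyme 20 nM + cpd, 15 min RT; add b-H3K9 pep 500 nM / SAM 20 uM; 2 h RT; anti-H3K9me1 Ab 0.5 ug/mL + SA donor / anti-rabbit acceptor beads 20 ug/mL each, 10 min; AlphaScreen read.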
PI5P4K alpha inh: qHTS for Inhibitors of phosphatidylinositol 5-phosphate 4-kinase (PI5P4K). Phosphatidylinositol 5-phosphate 4-kinase type-2 alpha (Homo sapiens), P48426. PI5P4Kalpha enzyme, ADP-Glo luminescence, 60 min; hits give low values. max response, %. 330,000 tested, 1.2% active; active = max response of -50% or lower; inconclusive = between -30% and -50%; inactive = -30% or higher; note: value at the top dose of about 77 µM; % is set by controls: 0 for no effect and ±100 for the full control effect
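Compounds were pin-transferred onto PI5P4Kalpha and substrate in HEPES pH 7.4 buffer with EGTA, CHAPS and 5% DMSO. ATP (5 microM final) started the reaction, which ran 60 minutes at room temperature before ADP-Glo detection.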
JMJD2A Tudor: qHTS Assay for Inhibitors of JMJD2A-Tudor Domain; Lysine-specific demethylase 4A (Homo sapiens), O75164; AlphaScreen JMJD2A-Tudor / H3K4me3 peptide binding; Potency, µM (doses to about 114 µM), for inactives: top-dose activity change, negative = inhibition, hits mostly inhibitors; 390,000 tested, 4.4% active; AID 504339, 2011; note: potency is the fitted concentration of half-maximal effect; % is set by controls: 0 for no effect and ±100 for the full control effect; nearly all actives have a fitted effect of over 50% in size
HP1b chromo inh: HTS for Inhibitors of HP1-beta Chromodomain Interactions with Methylated Histone Tails | Chromobox protein homolog 1 (Homo sapiens), P83916 | AlphaScreen HP1-beta / biotin-H3K9me3 peptide binding | Potency, µM (top dose mostly 114 µM), without a hit: top-dose activity change, negative = inhibition, most hits filed as inhibitors | 390,000 tested, 0.56% active | AID 540317, 2011; note: potency is the fitted concentration of half-maximal effect; nearly all actives have a fitted effect of over 70% in size
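Compound inhibition of the preformed complex between 50 nM HP1-beta and 50 nM biotinylated H3K9me3 peptide was read by AlphaScreen. Buffer was PBS pH 7.4 with 0.01% Tween-20. Incubations ran 30 min at room temperature, with 10 ug/mL donor/acceptor beads.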
BAZ2B inh: qHTS Assay for Inhibitors of BAZ2B | Bromodomain adjacent to zinc finger domain protein 2B (Homo sapiens), Q9UIF8 | AlphaScreen BAZ2B-H3K14Ac peptide displacement | Potency, µM (series often up to 114 µM), for inactives: at the top dose activity change, negative = inhibition, usual class: inhibitors | 360,000 tested, 4.4% active; note: potency is the fitted concentration of half-maximal effect; % is set by controls: 0 for no effect and ±100 for the full control effect; nearly all actives have a fitted effect of over 60% in size
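Complex of BAZ2B and biotin-H3K14Ac (50 nM apiece) forms over 30 min at RT, then faces library compounds up to 110 uM for another 30 min; AlphaScreen beads added, 20 min dark incubation, luminescence read.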
L3MBTL1 block: qHTS Assay for the Inhibitors of L3MBTL1 | Lethal(3)malignant brain tumor-like protein 1 (Homo sapiens), Q9Y468 | AlphaScreen L3MBTL1–H3K9me1 peptide binding | Potency, µM (highest dose often 57.1 µM), inactives show at the highest dose activity, negative = inhibition, hits mostly inhibitors | 230,000 tested, 0.66% active | AID 485360, 2010; note: potency is the fitted concentration of half-maximal effect; % is set by controls: 0 for no effect and ±100 for the full control effect; nearly all actives have a fitted effect of over 60% in size
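L3MBTL1 (50 nM) pre-complexed 30 min with biotinylated H3(1-15)K9me1 peptide (75 nM), then compounds added for 30 min at room temperature; AlphaScreen streptavidin donor/nickel chelate acceptor beads (10 ug/mL final) read after 30 min dark incubation.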
Starred values were filed as active, the others as inactive; ? = inconclusive; . = no result given; [ ] = another dose, or the depositor's remark. Unless noted, calls come from the whole dose curve; as a rule, active = well fitted inhibition curve with a large enough effect; inconclusive = small, poorly fitted or top-dose-only effect; inactive = no such curve, though single readings can be large or run the other way.

SMILES	G9a inh	PI5P4K alpha inh	JMJD2A Tudor	HP1b chromo inh	BAZ2B inh	L3MBTL1 block
CCc1nc2ccc(C(=O)NCc3ccc(OC)c(OC)c3)cc2nc1CC	6%[59 µM]	.	-12%	24%	1%	.
CCOC(=O)Cn1nnnc1CN(Cc1ccc(OC)cc1)Cc1cc2cc(C)cc(C)c2[nH]c1=O	22µM*	.	-21%	25%	9%	-1%
CC(C)CN(C(=O)c1cc2ccccc2o1)c1c(N)n(CC(C)C)c(=O)[nH]c1=O	50µM*	16	0%	25%	9%	?
Cc1cccc(NS(=O)(=O)c2ccc3oc(=O)c4ncn(C)c4c3c2)c1C	-12%[59 µM]	.	-12%	25%	-7%	.
Cc1ccc(-n2c(Cc3noc4ccccc34)n[nH]c2=S)cc1	.	-3	?	30%	?	-2%
COc1ccc(S(=O)(=O)N(CC(=O)Nc2ccc(OC)cc2OC)c2ccc(Cl)cc2)cc1	-32%[59 µM]	.	-21%	30%	-17%	.
CC(=O)Nc1ccc(N=NC2C(=O)N(C(N)=S)N=C2C)cc1 (stereo not given)	79µM*	?	-22%	18%	-17%	-6%
COc1ccccc1NC(=S)NC(C)=O	-28%	-9	-12%	10%	-30%	3%[11.4 µM]
O=[N+]([O-])c1ccc(SCc2c(F)cccc2Cl)nc1	.	2	56µM*	-21%	?	-8%
CC(C)CCn1c(=O)c2sccc2n2c(CCCC(=O)NC3CCC(C)CC3)nnc12 (stereo not given)	-27%[59 µM]	.	-13%	-2%	-16%	.
O=C(N/N=C/c1ccc2c(c1)OCO2)c1cc(-c2ccco2)nc2ccccc12	-39%	-55*	-24%	28%	-10%	?
Cc1ccc(N(CCC(=O)O)S(=O)(=O)c2ccc(C)cc2)cc1	24%[59 µM]	2	9%	40%	-6%	4%
CC(C)(C)c1nc(SCC(=O)N2CCCC2)c2ccccc2n1	50µM*	-8	12%	36%	-8%	9%
COc1ccc(NC(=O)N2CC[C@@]3(CCCN(C(C)=O)C3)C2)cc1	-18%[12.7 µM]	.	.	.	.	.
COc1ccc(NCC(O)Cn2c(C)c(C)c3ccccc32)cc1 (stereo not given)	.	-2	?	40µM*	40µM*	?
Cc1ccc(NC(=O)CSCC(=O)N2CCCc3ccccc32)cc1	45µM*	2	-2%	32%	9%	1%
CN(C)c1ccc(CN2CCC(C(N)=O)CC2)cc1	14µM*	-7	22µM*	-5%	22µM*	-3%
Cc1ccn2c(-c3n[nH]c(=S)n3C)c(C)nc2c1	8.9µM*	-21	8.9µM*	?	0%	-16%
COc1ccc(N2CCN(CCC(N)=O)CC2)cc1	15%[59 µM]	-3	-15%	31%	-5%	.
NC1=NC(=O)/C(=C/c2cccs2)S1	12%	.	-10%	24%	-39%[57.1 µM]	?
CCOC(=O)Cc1csc(N/N=C\c2ccc(N(C)C)cc2)n1	45µM*	-4	40µM*	-14%	11µM*	.
Cc1cccc(CCn2c(=O)c3ccccc3n(CC(=O)Nc3ccccc3F)c2=O)c1	9%[59 µM]	.	-17%	19%	-3%	.
COc1ccc(-c2nc(CS(=O)CC(=O)NCCc3ccc(OC)c(OC)c3)c(C)o2)cc1 (stereo not given)	19%	-1	-17%	50%	-10%	.
COC(=O)c1cc2c(ccn2-c2ccc(F)cc2)n1CC(C)C	45µM*	.	?	-20%	?	-15%
COc1ccc(N2CCN(CC(O)COc3ccc(C)cc3C)CC2)cc1 (stereo not given)	40µM*	3	45µM*	?	40µM*	.
SMILES	G9a inh	PI5P4K alpha inh	JMJD2A Tudor	HP1b chromo inh	BAZ2B inh	L3MBTL1 block
CN(C)c1ccc2cc(S(=O)(=O)O)cc(O)c2c1	.	?	50µM*	?	.	.
Cc1ccc(C(=O)c2cn(CC(=O)Nc3ccc(C)cc3Cl)c3nc(C)ccc3c2=O)cc1	-35%[59 µM]	.	-15%	3%	8%[57.1 µM]	.
Cc1nc(SCc2nc3c(C)cccc3[nH]2)c2oc3ccccc3c2n1	.	.	?	11%	.	-5%
CN(C)CCCN(C(=O)c1ccc([N+](=O)[O-])s1)c1nc2cc3c(cc2s1)OCCO3	45µM*	-5	?	-22%	?	.
CCC(=O)N/N=C/c1ccc(-c2ccc(Cl)cc2)o1	-34%	-1	-23%	21%	-30%	?
CCCCCOC(=O)C(C)c1c(C)[nH]c(=S)[nH]c1=O (stereo not given)	71µM*	0	10%	41%	12%	5%
Cn1nnc2cc(C(=O)N3CCN(c4ccccn4)CC3)ccc21	18µM*	-12	-12%	-2%	4%	.
C=CCn1c(SCC(=O)N2CC(=O)Nc3ccccc32)nc2scc(-c3cccs3)c2c1=O	-13%[12.7 µM]	2	-15%	3%	-29%	.
CCOC(=O)c1c(NC(=O)c2cc(-c3ccc(Cl)cc3)on2)sc(C)c1C	8.9µM*	.	-6%	7%	3%	.
CCn1c(C(=O)NCc2cc(Br)ccc2OC)cc2oc3ccccc3c21	-8%[59 µM]	.	-28%	21%	-20%	.
CC(=O)Oc1ccc(/C=N/NS(=O)(=O)c2ccccc2)cc1	8%[59 µM]	1	-15%	34%	-8%	-1%
O=C1CCCC2=C1C1(CCOCC1)N=C(Nc1nc3ccccc3o1)N2	.	.	-23%	.	.	.
CCOc1ccc(S(=O)(=O)NCC(c2ccc3c(c2)OCO3)N2CCN(C)CC2)cc1 (stereo not given)	-21%[0.501 µM]	-4	-21%	4%	-13%	-14%
COc1ccc(Cn2c(=O)c3oc4ccccc4c3n(Cc3ccc(F)cc3)c2=O)cc1	3%[59 µM]	.	3%	38%	-21%	.
C/C(=N\Nc1ccc([N+](=O)[O-])cc1)c1cccc(N)c1	-4%	11	?	?	?	-6%
CN(C)c1ccc(CNC(=O)C2CCCN(S(=O)(=O)c3ccc4c(ccn4C)c3)C2)cc1 (stereo not given)	?	.	-9%	16%[57 µM]	-16%	.
Cc1sc2ncn(CC(=O)Nc3ccc(C(C)C)cc3)c(=O)c2c1S(=O)(=O)N1CCN(c2ncccn2)CC1	-30%[59 µM]	.	-22%	10%	-5%	.
CCOC(=O)c1ccc(N2C(=O)c3n[nH]c(-c4ccco4)c3C2c2ccc(C)cc2)cc1 (stereo not given)	11µM*	.	?	-28%	.	.
COC(=O)c1ccc(NS(=O)(=O)c2ccc3[nH]c4c(c3c2)CCCCC4)cc1	?	.	?	-10%	-15%[57.1 µM]	.
CCCC[C@H](CC)CN1CN(C[C@@H](CC)CCCC)CC(C)(N)C1	-25%[21.5 µM]	.	.	.	.	.

Screening results from PubChem BioAssay.
